The record followed here is PubChem BioAssay AID651998 (The Scripps Research Institute Molecular Screening Center, 2013).

Usually pKi stands for −log10 of the Ki, conventionally taken in molar units.

Each structure is given as a SMILES string. pKi: −log10 of the molar value.

The test system of this assay is LYPLA1. In words: LYPLA1 enzyme kinetics with inhibitors – biochemical, substrate-based fluorescence, Ki, Km, late-stage follow-up (AID 651998). Conditions: recombinant LYPLA1, resorufin acetate hydrolysis fluorescence, Ki from Cheng-Prusoff.

Turning to `O=C(CN1CCN(C(=O)c2ccco2)CC1)Nc1cc(C(F)(F)F)ccc1Cl`, the pKi was 6.52.
